Source: PubChem BioAssay (Tox21)
Results filed as inconclusive are left out. Active and inactive are the calls of the source. Calls follow the shape of the full dose curve.

What follows are molecules tested against Vitamin D3 receptor (Homo sapiens) (UniProt P11473) (assay: qHTS assay to identify small molecule agonists of the vitamin D receptor (VDR) signaling pathway (AID 743222)). Settings: HEK293T VDR-UAS-bla, beta-lactamase FRET ratio, 16 h; series mostly up to 63.5 µM.
From the text: National Center for Advancing Translational Sciences [NCATS]
NIH Chemical Genomics Center [NCGC]
U.S. Environmental Protection Agency [EPA]
National Institutes of Environmental Health Sciences [NIEHS]
National Toxicology Program [NTP]
U.S. Food and Drug Administration [FDA]
The vitamin D receptor (VDR), a member of nuclear hormone receptor superfamily, plays a critical role in calcium homeostasis and bone metabolism. It is also involved in cell differentiation and growth, and thrombogenicity.
Tox21 Assay Protocol Summary:
VDR-bla cells were dispensed at 2,000 cells/6 uL/well into black wall/clear-bottom 1536-well plates using a Multidrop Combi (Thermo Fisher Scientific, Waltham, MA) dispenser. After the assay plates were incubated at a 37C and 5% CO2 for 4 h, 23 nL of compounds dissolved in DMSO, positive controls or DMSO only was transferred to the assay plate by a Pintool station (Kalypsys, San Diego, CA). The plates were incubated at 37C and 5% CO2 for 16 h. After 1 uL of LiveBLAzerTM B/G FRET substrate was added using a Bioraptr Flying Reagent Dispenser (FRD) workstation (Beckman Coulter, Indianapolis, IN, USA), the plates were incubated at room temperature for 2 h, and fluorescence intensity was measured by an Envision plate reader (PerkinElmer, Shelton, CT).

Sequence of Vitamin D3 receptor (Homo sapiens) (P11473 whole entry, looked up): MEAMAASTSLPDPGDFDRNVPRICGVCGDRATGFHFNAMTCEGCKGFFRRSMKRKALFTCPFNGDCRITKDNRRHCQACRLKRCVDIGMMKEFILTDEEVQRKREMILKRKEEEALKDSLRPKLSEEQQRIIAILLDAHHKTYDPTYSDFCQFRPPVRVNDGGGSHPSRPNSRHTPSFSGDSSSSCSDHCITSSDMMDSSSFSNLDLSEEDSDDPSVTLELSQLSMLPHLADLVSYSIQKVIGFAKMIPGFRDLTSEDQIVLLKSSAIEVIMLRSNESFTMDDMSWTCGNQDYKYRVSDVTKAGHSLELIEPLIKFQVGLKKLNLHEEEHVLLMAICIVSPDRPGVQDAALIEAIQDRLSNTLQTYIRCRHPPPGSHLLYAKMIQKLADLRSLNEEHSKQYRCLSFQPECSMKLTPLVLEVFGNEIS

Compound | outcome
Cc1cc(O)c(C(C)C)cc1Cl | inactive
CCCC1C(CC)=CC(CC)=CN1c1ccccc1 (stereo not given) | inactive
O=C(O)Cc1ccc(-c2ccccc2)cc1 | inactive
Cc1cc(S(=O)(=O)O)ccc1N=Nc1c(O)ccc2ccccc12 | inactive
Oc1ccc(Nc2ccccc2)cc1 | inactive
C=CC(=O)NCOCC(C)C | inactive
CCCOC(=O)c1ccc(N)cc1 | inactive
Nc1c(I)cc(I)c(C(=O)N(CCC(=O)O)c2ccccc2)c1I | inactive
O=C(C(=O)c1ccccc1)c1ccccc1 | inactive
CCOC(=O)CC(=O)C(=O)OCC | inactive
CC1=C(/C=C/C(C)=C\C=C\C(C)=C\C(=O)O)C(C)(C)CCC1 | inactive
C=CC(=C)CCCC(C)(C)OC(C)=O | inactive
CC(C)(C)C(=O)O | inactive
O=C(Nc1ccc([N+](=O)[O-])cc1)Nc1ccc([N+](=O)[O-])cc1 | inactive
C/C=C(\C)C(=O)OCCC(C)CCC=C(C)C (stereo not given) | inactive
C1COCO1 | inactive
CCCC(=O)O[C@]1(C(=O)COC(=O)CC)CC[C@H]2[C@@H]3CCC4=CC(=O)CC[C@]4(C)[C@H]3[C@@H](O)C[C@@]21C | inactive
CCOC(=O)C(C)Oc1ccc(Oc2nc3ccc(Cl)cc3o2)cc1 (stereo not given) | inactive
CN1CCCN=C1/C=C/c1cccs1 | inactive
CC(=O)Nc1ccc(N)cc1 | inactive

Compound | outcome
CCC(C)=O | inactive
O=C(OCCOCCO)c1ccccc1Nc1cccc(C(F)(F)F)c1 | inactive
CCC(Cc1ccccc1)(C(=O)c1ccc(N2CCOCC2)cc1)N(C)C (stereo not given) | inactive
C=C(C)C(=O)OCCOC(=O)CC(C)=O | inactive
O=C(CCCCCCCCC#CI)Oc1ccccc1 | inactive
COC(=O)Nc1nc2ccc(C(=O)c3cccs3)cc2[nH]1 | inactive
CC(=O)Nc1ccccc1C | inactive
CC(=O)Oc1ccc2c(c1)CC[C@@H]1[C@@H]2CC[C@]2(C)[C@@H](O)CC[C@@H]12 | inactive
C/C(=N/NC(=O)c1ccncc1)C(=O)O | inactive
Cc1cc(C(=C2C=CC(=Nc3ccc(S(=O)(=O)O)cc3S(=O)(=O)O)C=C2)c2ccc(Nc3ccc(S(=O)(=O)O)cc3)cc2)ccc1N | inactive
CCC(C)(O)CCC=C(C)C (stereo not given) | inactive
C=CCOC(=O)/C=C\C(=O)OCC=C | inactive
CC(C)CCCCCOC(=O)CCCCC(=O)OCCCCCC(C)C | inactive
CCOc1cc(N)c(Cl)cc1C(=O)NCC1CN(Cc2ccc(F)cc2)CCO1 (stereo not given) | inactive
CC(C)(CCl)c1ccccc1 | inactive
CC1=CC(=O)CC(C)(C)C1(O)/C=C/C(C)=C\C(=O)O (stereo not given) | inactive
CCCCC(CC)COC(=O)COc1ccc(Cl)cc1C (stereo not given) | inactive
CC(=N\O)/C(C)=N/O | inactive
CN(C)CCOC1=Cc2ccccc2Sc2ccc(Cl)cc21 | inactive
CC(C)C(=O)O | inactive
